This note sets out measurements from PubChem BioAssay (NCI).

Among the test systems are NCI-H23 lung; NCI-H322M lung; NCI-H460 lung; HOP-92 NSCLC; NCI-H522 lung; A549/ATCC NSCLC; 786-0 renal; COLO 205 colon; DU-145 prostate; K-562 leukemia; MDA-MB-231 breast; RXF 393 renal; SF-268 CNS; SF-295 CNS; SF-539 CNS; UACC-257 melanoma; M14 melanoma; HOP-62 NSCLC; MALME-3M melanoma.
Holding throughout (assay): NCI-60 one-dose screen, 48 h (100 = growth as untreated, 0 = no growth, -100 = all killed)
Common to all, as to conditions: 10 µM unless noted

About 83,000 compounds went through this panel and 20% of them were active in at least one assay; those are over-represented in the sample as a whole.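 Compound tested at a single concentration for 48 hours in 96-well plates; a percent growth value below 10 was scored as active.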 Values without a mark were called inactive. The source made the active and inactive calls.

For `COC(=O)[C@]1(C)CCC[C@]2(C)c3ccc(C(C)C)cc3C(=O)[C@@H](Br)[C@@H]12`, the growth was 90.3% in the test with NCI-H23 lung; 118% in the test on NCI-H322M lung; 106% in the test on NCI-H460 lung; 82.6% in the test with HOP-92 NSCLC; 80.8% with NCI-H522 lung; 90.1% with A549/ATCC NSCLC. The growth with 786-0 renal was 94.8%; with COLO 205 colon, 106%; with DU-145 prostate, 102%; with K-562 leukemia, 72.4%; with MDA-MB-231 breast it was 82.9%; in the test on RXF 393 renal it was 74.2%. The growth in the test with SF-268 CNS is 102%; in the test on SF-295 CNS, 91.4%; with SF-539 CNS, 98.2%; in the test with UACC-257 melanoma it was 92.5%; with M14 melanoma it was 90.6%.
Turning to `O=C(Nc1cccc(C(F)(F)F)c1)Oc1ccc(Cl)c2cccnc12`, the growth with NCI-H23 lung was 8.91% (active); with NCI-H322M lung it was 101%; with HOP-62 NSCLC, 76.8%; in the test on NCI-H460 lung it was 10.4%; with NCI-H522 lung, -77.1% (active); in the test with A549/ATCC NSCLC, -1.52% (active). The growth in the test on 786-0 renal was 88%; in the test with COLO 205 colon, 89.6%; with DU-145 prostate, 39.6%; in the test with K-562 leukemia, 16.2%; with MALME-3M melanoma, -2.66% (active); in the test with MDA-MB-231 breast it was 22.7%. For the same compound, the growth in the test on RXF 393 renal is 68.6%; with SF-268 CNS, 15.1%; with SF-295 CNS, 4.11% (active); in the test on SF-539 CNS it was 50.9%; in the test on UACC-257 melanoma, -60% (active); with M14 melanoma it was 24.9%.
In the case of `O=C1C=C(Cl)C(=O)c2ccccc21`, the growth is 99.6% in the test on NCI-H23 lung; 88.8% in the test on NCI-H322M lung; 84.5% with HOP-62 NSCLC; 11% in the test with NCI-H522 lung; 110% in the test with 786-0 renal; 93.2% in the test on COLO 205 colon. Moreover, the growth in the test with DU-145 prostate was 118%; in the test on K-562 leukemia, 24.2%; in the test with MALME-3M melanoma, 85.1%; in the test on MDA-MB-231 breast it was 69.1%; with SF-268 CNS, 93.2%; in the test on SF-295 CNS, 97.4%. The results for the growth in the test with SF-539 CNS, in the test with UACC-257 melanoma and in the test with M14 melanoma were 109%, 96.2% and 107%, respectively.
For the compound `Clc1ccc(-n2ncc3c(NCCCN4CCOCC4)ncnc32)cc1`, the growth in the test on NCI-H23 lung was 87.6%; with NCI-H322M lung, 89.8%; in the test on HOP-62 NSCLC it was 87.7%; in the test on NCI-H460 lung it was 102%; in the test with HOP-92 NSCLC it was 71.3%; in the test with NCI-H522 lung, 94.7%. Moreover, the growth with 786-0 renal is 107%; with COLO 205 colon it was 87.4%; with DU-145 prostate, 104%; in the test on K-562 leukemia, 94.2%; with MALME-3M melanoma, 95.7%; in the test on MDA-MB-231 breast, 83.2%. In addition, the growth is 90.3% in the test with RXF 393 renal; 99.1% in the test with SF-268 CNS; 99.4% in the test with SF-295 CNS; 97% with SF-539 CNS; 97.2% in the test on M14 melanoma.
As for `CCCCCCCCCCCCCCCCCC[S+](C)CC` (stereo unspecified), the growth in the test with NCI-H23 lung is 36.3%; in the test on HOP-62 NSCLC it was 15.6%; in the test with NCI-H460 lung, 33.6%; in the test with HOP-92 NSCLC, 27.3%; in the test with NCI-H522 lung it was 30.2%; in the test on A549/ATCC NSCLC, 42.3%. Besides, the growth with 786-0 renal is 29.1%; with COLO 205 colon it was -38% (active); in the test on DU-145 prostate it was 64.3%; with K-562 leukemia, 47.9%; in the test on MDA-MB-231 breast, -2.38% (active); in the test with RXF 393 renal, -81% (active). The growth was 30.6% with SF-268 CNS; 68.8% in the test on SF-295 CNS; 31% in the test on SF-539 CNS; 45.8% with UACC-257 melanoma; 4.94% (active) in the test on M14 melanoma.
Turning to `CC(C)Nc1ccc(Nc2ccc(NC(C)C)cc2)cc1`, the growth is 25.9% in the test on NCI-H23 lung; 84.6% in the test on NCI-H322M lung; 76.4% in the test on HOP-62 NSCLC; 24.7% with NCI-H460 lung; 72.6% with HOP-92 NSCLC; 35.2% in the test with NCI-H522 lung. Further, the growth in the test with A549/ATCC NSCLC was 40.9%; in the test with 786-0 renal it was 66%; with COLO 205 colon, 25.8%; with DU-145 prostate, 63.1%; in the test on K-562 leukemia it was 24.6%; with MALME-3M melanoma it was 35.8%. Moreover, the growth in the test with MDA-MB-231 breast was 33.3%; with RXF 393 renal, 77.5%; in the test on SF-268 CNS, 63.5%; in the test with SF-295 CNS, 67.6%; with UACC-257 melanoma, 23.7%; in the test with M14 melanoma, 72%.
As for `O=C1/C(=C/c2ccccc2)CCC/C1=C\c1ccccc1`, the growth with NCI-H23 lung is 88%; in the test on NCI-H322M lung, 94.9%; in the test with HOP-62 NSCLC, 109%; in the test on NCI-H460 lung, 103%; with NCI-H522 lung it was 78.7%; with A549/ATCC NSCLC it was 98.8%. Besides, the growth in the test with 786-0 renal is 87.7%; in the test on COLO 205 colon, 127%; with DU-145 prostate, 90%; with K-562 leukemia, 62%; in the test on MALME-3M melanoma, 89.5%; in the test on MDA-MB-231 breast, 98.9%. Moreover, the growth is 98% in the test on RXF 393 renal; 86.9% in the test on SF-268 CNS; 91.8% in the test on SF-295 CNS; 111% in the test on SF-539 CNS; 84.5% in the test with UACC-257 melanoma; 64% in the test with M14 melanoma.
`COc1cc2c(c(OC)c1OC)-c1ccc(NCc3ccccc3)c(=O)cc1[C@@H](NC(C)=O)CC2`: the growth with NCI-H23 lung was 25.9%; with NCI-H322M lung, 50.1%; with HOP-62 NSCLC, 26.9%; in the test on NCI-H460 lung it was 4.14% (active); with NCI-H522 lung, -10.3% (active); in the test on A549/ATCC NSCLC it was 14.5%. Further, the growth in the test on 786-0 renal was 21.9%; in the test on COLO 205 colon, -82.4% (active); with DU-145 prostate it was 1.24% (active); in the test with K-562 leukemia, 2.48% (active); in the test with MALME-3M melanoma, 40.3%; in the test with MDA-MB-231 breast it was -3.82% (active). In addition, the growth in the test with RXF 393 renal was 51.8%; in the test with SF-268 CNS it was 25.3%; with SF-295 CNS, -36.2% (active); in the test on SF-539 CNS, 0.134% (active); in the test on UACC-257 melanoma, 63.4%; in the test on M14 melanoma, 13.6%.
Consider `CCCCCCCCCCCC[N+]1(CCCCCCCCCCCC)CCCC(C)C1` (stereo unspecified), for which the growth was -91.9% (active) in the test on NCI-H23 lung; -85.9% (active) in the test on NCI-H322M lung; -96.3% (active) with HOP-62 NSCLC; -90.7% (active) in the test on NCI-H460 lung; -86.5% (active) with HOP-92 NSCLC; -90.1% (active) in the test on NCI-H522 lung. In addition, the growth is -98.6% (active) with A549/ATCC NSCLC; -98.4% (active) in the test with 786-0 renal; -98.8% (active) in the test on COLO 205 colon; -83.8% (active) in the test with DU-145 prostate; -79.1% (active) in the test on K-562 leukemia; -75.1% (active) in the test on MALME-3M melanoma. For the same compound, the growth in the test with MDA-MB-231 breast was -82.6% (active); in the test on SF-268 CNS, -87.7% (active); in the test on SF-295 CNS, -77.1% (active); in the test with SF-539 CNS, -99.6% (active); with UACC-257 melanoma, -96.2% (active); in the test with M14 melanoma it was -97.3% (active).
